Columns and labels:
[1] = target: Death-associated protein kinase 1 (Homo sapiens) (UniProt P53355); conditions: at 1 µM;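 also: each value is a mean inhibition figure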
[2] = target: T1, Serine/threonine-protein kinase DCLK2 (Homo sapiens) (UniProt Q8N568); conditions: at 0.1 µM
T1 sequence (whole entry): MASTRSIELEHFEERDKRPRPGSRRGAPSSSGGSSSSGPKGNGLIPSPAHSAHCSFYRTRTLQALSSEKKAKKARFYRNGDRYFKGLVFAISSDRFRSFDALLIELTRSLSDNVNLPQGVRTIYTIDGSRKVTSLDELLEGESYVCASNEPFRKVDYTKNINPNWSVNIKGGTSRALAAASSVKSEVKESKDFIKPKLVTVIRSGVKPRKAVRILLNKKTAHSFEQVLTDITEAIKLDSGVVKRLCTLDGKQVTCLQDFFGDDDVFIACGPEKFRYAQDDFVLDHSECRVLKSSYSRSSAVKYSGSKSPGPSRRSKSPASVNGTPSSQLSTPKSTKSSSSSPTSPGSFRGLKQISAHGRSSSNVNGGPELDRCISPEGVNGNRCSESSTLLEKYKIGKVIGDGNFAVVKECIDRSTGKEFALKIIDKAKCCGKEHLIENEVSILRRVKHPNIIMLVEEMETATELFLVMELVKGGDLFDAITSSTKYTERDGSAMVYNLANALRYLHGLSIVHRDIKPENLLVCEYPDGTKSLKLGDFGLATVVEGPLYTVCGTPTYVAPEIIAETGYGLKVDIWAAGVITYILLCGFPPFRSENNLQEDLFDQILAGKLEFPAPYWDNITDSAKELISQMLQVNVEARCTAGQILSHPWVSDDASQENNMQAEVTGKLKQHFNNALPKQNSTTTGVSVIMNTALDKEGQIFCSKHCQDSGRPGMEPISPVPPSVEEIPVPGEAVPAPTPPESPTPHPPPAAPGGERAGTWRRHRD

[3] = target: T1, Serine/threonine-protein kinase DCLK2 (Homo sapiens); conditions: at 1 µM
[4] = target: MAP kinase-activated protein kinase 2 (Homo sapiens) (UniProt P49137); conditions: at 0.1 µM
Sequence of MAP kinase-activated protein kinase 2 (Homo sapiens) (P49137 whole entry, looked up): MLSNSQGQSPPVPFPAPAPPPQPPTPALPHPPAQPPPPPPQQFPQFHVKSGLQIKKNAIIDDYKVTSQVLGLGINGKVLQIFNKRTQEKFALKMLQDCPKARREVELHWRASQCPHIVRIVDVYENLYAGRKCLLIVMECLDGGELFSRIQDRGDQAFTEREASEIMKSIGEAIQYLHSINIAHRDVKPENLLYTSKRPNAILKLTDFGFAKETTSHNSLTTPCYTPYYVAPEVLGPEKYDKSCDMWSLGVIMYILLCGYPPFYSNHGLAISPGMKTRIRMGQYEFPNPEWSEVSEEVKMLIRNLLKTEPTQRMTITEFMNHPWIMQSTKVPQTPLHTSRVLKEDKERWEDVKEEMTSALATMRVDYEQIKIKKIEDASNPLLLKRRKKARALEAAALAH

[5] = target: MAP kinase-activated protein kinase 2 (Homo sapiens) (UniProt P49137); conditions: at 1 µM
[6] = target: MAP kinase-activated protein kinase 3 (Homo sapiens) (UniProt Q16644); conditions: at 0.1 µM
Sequence of MAP kinase-activated protein kinase 3 (Homo sapiens) (Q16644 whole entry, looked up): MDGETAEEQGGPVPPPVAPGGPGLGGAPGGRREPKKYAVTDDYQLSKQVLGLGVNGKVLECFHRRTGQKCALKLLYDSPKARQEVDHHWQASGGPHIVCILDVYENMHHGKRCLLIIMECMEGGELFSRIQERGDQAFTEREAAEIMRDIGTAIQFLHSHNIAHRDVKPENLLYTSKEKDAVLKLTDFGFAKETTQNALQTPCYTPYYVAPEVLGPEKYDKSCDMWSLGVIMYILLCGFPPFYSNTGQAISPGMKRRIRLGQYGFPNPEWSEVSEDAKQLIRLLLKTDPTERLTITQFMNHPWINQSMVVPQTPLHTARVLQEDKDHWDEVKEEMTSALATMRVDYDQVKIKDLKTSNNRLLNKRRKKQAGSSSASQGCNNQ

[7] = target: MAP kinase-activated protein kinase 3 (Homo sapiens) (UniProt Q16644); conditions: at 1 µM
[8] = target: Serine/threonine-protein kinase MARK1 (Homo sapiens) (UniProt Q9P0L2); conditions: at 0.1 µM
[9] = target: Serine/threonine-protein kinase MARK1 (Homo sapiens) (UniProt Q9P0L2); conditions: at 1 µM
[10] = target: MAP/microtubule affinity-regulating kinase 3 (Homo sapiens) (UniProt P27448); conditions: at 0.1 µM
Sequence of MAP/microtubule affinity-regulating kinase 3 (Homo sapiens) (P27448 whole entry, looked up): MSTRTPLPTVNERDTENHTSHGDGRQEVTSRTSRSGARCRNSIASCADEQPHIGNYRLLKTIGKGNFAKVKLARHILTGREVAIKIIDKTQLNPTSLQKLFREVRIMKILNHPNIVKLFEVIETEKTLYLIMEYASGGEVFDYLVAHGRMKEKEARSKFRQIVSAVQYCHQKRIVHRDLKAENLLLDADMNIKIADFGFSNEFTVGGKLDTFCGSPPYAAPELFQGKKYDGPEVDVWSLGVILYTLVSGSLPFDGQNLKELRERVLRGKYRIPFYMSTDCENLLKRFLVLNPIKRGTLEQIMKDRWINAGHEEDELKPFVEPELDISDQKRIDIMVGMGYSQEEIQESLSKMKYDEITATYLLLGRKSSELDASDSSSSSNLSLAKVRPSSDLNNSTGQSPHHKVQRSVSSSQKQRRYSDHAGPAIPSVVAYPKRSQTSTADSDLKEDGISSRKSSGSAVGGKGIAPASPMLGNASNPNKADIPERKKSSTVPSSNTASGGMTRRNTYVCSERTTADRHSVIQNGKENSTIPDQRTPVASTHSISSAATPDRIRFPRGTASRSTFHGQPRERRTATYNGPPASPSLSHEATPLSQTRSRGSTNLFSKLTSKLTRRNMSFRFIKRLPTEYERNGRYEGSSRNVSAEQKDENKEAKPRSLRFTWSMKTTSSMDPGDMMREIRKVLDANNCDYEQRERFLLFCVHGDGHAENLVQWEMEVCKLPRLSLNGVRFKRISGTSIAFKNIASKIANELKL

[11] = target: MAP/microtubule affinity-regulating kinase 3 (Homo sapiens) (UniProt P27448); conditions: at 1 µM
[12] = target: T2, MAP/microtubule affinity-regulating kinase 4 (Homo sapiens) (UniProt Q96L34); conditions: at 0.1 µM
T2 sequence (whole entry): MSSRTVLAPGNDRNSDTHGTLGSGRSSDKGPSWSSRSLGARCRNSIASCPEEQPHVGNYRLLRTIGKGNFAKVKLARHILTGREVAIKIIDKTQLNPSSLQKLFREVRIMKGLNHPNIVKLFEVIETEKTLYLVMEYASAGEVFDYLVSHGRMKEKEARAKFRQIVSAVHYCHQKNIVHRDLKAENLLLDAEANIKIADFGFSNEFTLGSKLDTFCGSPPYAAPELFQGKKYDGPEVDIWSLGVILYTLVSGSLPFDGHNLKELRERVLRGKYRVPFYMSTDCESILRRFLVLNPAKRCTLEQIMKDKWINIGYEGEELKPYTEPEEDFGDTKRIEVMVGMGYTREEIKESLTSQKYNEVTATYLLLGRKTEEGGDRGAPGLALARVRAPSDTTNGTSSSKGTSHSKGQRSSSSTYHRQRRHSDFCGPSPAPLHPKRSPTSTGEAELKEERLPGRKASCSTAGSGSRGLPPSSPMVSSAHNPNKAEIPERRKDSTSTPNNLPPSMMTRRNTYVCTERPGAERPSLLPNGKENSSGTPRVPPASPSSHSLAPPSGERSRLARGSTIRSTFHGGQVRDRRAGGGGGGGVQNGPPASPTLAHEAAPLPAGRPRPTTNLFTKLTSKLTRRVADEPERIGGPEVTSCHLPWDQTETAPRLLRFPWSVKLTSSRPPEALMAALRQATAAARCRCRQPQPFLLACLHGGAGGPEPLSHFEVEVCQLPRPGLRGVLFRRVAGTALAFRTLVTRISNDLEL

[13] = target: T2, MAP/microtubule affinity-regulating kinase 4 (Homo sapiens); conditions: at 1 µM
[14] = target: Maternal embryonic leucine zipper kinase (Homo sapiens) (UniProt Q14680); conditions: at 0.1 µM
[15] = target: Maternal embryonic leucine zipper kinase (Homo sapiens) (UniProt Q14680); conditions: at 1 µM
[16] = target: MAP kinase-interacting serine/threonine-protein kinase 1 (Homo sapiens) (UniProt Q9BUB5); conditions: at 0.1 µM
Sequence of MAP kinase-interacting serine/threonine-protein kinase 1 (Homo sapiens) (Q9BUB5 whole entry, looked up): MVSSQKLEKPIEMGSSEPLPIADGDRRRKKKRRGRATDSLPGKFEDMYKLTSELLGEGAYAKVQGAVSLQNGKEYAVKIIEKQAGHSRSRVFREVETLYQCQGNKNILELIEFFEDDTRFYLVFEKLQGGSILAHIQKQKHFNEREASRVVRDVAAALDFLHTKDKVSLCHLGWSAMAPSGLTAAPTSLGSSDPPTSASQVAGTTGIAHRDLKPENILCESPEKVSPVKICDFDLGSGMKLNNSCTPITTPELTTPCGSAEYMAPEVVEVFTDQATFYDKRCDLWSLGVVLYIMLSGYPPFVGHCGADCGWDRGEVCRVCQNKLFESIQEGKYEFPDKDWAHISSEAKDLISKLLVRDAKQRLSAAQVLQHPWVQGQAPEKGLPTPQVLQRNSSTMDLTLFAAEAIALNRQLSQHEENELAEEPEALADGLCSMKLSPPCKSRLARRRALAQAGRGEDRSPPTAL

[17] = target: MAP kinase-interacting serine/threonine-protein kinase 1 (Homo sapiens) (UniProt Q9BUB5); conditions: at 1 µM
[18] = target: MAP kinase-interacting serine/threonine-protein kinase 2 (Homo sapiens) (UniProt Q9HBH9); conditions: at 0.1 µM
Sequence of MAP kinase-interacting serine/threonine-protein kinase 2 (Homo sapiens) (Q9HBH9 whole entry, looked up): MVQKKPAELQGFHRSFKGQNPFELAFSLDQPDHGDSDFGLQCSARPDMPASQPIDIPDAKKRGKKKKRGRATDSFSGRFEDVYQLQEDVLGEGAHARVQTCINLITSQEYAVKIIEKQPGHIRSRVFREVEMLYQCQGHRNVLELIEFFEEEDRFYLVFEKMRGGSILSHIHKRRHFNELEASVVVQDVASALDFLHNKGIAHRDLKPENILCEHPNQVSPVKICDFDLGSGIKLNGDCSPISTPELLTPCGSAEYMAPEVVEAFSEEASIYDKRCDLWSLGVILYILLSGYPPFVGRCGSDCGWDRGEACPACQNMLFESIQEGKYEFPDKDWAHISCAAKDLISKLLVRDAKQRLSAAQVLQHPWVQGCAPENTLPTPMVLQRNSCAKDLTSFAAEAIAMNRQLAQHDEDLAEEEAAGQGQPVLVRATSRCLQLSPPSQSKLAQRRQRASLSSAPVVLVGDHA

[19] = target: MAP kinase-interacting serine/threonine-protein kinase 2 (Homo sapiens) (UniProt Q9HBH9); conditions: at 1 µM
[20] = target: Serine/threonine-protein kinase MARK2 (Homo sapiens) (UniProt Q7KZI7); conditions: at 0.1 µM;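 also: mean percent inhibition of PAR-1Balpha kinase activity, reported from the GSK PKIS screen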
Sequence of Serine/threonine-protein kinase MARK2 (Homo sapiens) (Q7KZI7 whole entry): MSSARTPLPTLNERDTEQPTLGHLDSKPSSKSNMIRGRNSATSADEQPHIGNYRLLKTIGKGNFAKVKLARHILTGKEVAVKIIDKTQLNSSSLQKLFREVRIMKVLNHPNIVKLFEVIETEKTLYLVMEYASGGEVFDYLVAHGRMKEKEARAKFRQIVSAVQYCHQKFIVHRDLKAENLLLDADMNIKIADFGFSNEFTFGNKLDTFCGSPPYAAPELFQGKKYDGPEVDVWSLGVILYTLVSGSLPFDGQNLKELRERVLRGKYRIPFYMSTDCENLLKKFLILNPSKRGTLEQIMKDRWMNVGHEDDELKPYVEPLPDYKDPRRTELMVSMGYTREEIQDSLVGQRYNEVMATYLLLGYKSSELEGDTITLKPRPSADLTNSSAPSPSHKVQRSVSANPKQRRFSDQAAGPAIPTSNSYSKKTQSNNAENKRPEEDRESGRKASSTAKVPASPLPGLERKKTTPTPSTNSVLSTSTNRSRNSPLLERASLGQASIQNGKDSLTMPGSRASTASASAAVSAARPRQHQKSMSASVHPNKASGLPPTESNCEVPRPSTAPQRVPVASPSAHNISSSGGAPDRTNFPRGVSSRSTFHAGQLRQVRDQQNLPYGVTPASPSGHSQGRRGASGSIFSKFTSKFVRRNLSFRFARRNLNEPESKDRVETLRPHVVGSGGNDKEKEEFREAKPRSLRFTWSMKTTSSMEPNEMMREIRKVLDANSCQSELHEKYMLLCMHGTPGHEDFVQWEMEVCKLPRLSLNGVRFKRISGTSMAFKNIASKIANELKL

Sequence of Death-associated protein kinase 1 (Homo sapiens) (P53355 whole entry, looked up): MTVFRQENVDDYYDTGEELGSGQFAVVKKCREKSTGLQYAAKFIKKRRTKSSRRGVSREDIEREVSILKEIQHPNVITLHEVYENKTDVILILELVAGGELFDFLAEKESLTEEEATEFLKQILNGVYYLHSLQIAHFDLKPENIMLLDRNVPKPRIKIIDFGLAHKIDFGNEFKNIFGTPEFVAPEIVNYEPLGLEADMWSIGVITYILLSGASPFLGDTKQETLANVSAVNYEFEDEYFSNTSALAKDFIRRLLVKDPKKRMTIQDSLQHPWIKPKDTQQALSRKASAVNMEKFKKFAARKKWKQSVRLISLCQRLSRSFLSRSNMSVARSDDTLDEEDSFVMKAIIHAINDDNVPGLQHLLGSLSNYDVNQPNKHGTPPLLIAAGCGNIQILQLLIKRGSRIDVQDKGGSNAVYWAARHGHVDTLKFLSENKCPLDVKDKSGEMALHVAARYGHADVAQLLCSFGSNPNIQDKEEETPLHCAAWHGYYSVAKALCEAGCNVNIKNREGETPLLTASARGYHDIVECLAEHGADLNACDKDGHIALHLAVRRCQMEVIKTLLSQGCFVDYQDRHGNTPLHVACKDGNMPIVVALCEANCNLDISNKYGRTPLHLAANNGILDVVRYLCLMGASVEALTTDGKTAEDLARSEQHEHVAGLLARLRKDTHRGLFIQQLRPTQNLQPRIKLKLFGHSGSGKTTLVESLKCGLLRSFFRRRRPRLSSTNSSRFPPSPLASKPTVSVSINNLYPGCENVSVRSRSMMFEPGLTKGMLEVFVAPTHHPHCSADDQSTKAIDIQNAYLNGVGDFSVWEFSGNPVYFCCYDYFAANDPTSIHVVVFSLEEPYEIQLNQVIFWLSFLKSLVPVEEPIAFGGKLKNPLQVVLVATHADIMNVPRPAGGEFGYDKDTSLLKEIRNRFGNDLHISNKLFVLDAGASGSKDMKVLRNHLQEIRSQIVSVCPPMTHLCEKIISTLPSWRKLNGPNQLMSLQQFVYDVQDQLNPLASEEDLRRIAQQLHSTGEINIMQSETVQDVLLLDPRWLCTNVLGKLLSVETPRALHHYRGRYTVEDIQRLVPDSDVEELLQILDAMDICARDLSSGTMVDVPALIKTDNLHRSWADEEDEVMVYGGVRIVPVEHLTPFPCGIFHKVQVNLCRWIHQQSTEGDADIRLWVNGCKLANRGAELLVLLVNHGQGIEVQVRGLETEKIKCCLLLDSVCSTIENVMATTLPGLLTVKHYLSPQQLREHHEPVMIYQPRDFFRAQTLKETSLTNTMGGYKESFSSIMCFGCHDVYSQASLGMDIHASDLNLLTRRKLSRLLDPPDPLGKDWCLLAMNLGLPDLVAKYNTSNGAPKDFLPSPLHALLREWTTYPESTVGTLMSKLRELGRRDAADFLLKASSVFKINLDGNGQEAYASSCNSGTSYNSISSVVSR

| Compound | inhibition [1] [%] | inhibition [2] [%] | inhibition [3] [%] | inhibition [4] [%] | inhibition [5] [%] | inhibition [6] [%] | inhibition [7] [%] | inhibition [8] [%] | inhibition [9] [%] | inhibition [10] [%] | inhibition [11] [%] | inhibition [12] [%] | inhibition [13] [%] | inhibition [14] [%] | inhibition [15] [%] | inhibition [16] [%] | inhibition [17] [%] | inhibition [18] [%] | inhibition [19] [%] | inhibition [20] [%] |
| --- | --- | --- | --- | --- | --- | --- | --- | --- | --- | --- | --- | --- | --- | --- | --- | --- | --- | --- | --- | --- |
| Cc1ccc(O)cc1Nc1ccnc2ccc(S(C)(=O)=O)cc12 | 13.2 | 2.11 | 1.09 | 4.78 | 5.17 | 14.2 | 24.2 | 4.73 | 7.33 | 2.7 | 4.85 | 2.23 | 1.71 | 4.23 | 9.23 | 3.85 | 12.2 | 1.97 | 9.18 | 2.65 |
| Cc1ccc(NC(=O)CC2CC2)cc1-c1ccc(C(=O)NCC2CC2)cc1 | 12.4 | 1.13 | 0.51 | 4.17 | 4.27 | 18.4 | 33.5 | 2.05 | 2.04 | 2.42 | 1.71 | 1 | -0.01 | 4.17 | 2.02 | 2.59 | 7.07 | 1.63 | 5.54 | -1.05 |
| Cc1cc(O)cc(C)c1/C=C/c1cncc(C(=O)N(C)C)c1 | 5.28 | 3.47 | 0.19 | 0.52 | 0.82 | 0.87 | 1.23 | 1.15 | 1.29 | 2.67 | 13.7 | 1.25 | 2.49 | 3.84 | 4.23 | 4.18 | 18 | 2.2 | 9.99 | -1.4 |
| Cc1ccc(Nc2ccnc(Nc3cccc(C(N)=O)c3)n2)cc1O | 0.43 | -4.04 | 0.3 | 1.02 | 0.74 | 3.05 | 7.65 | 2.3 | 6.45 | 4.15 | 12.5 | 1.68 | 6.22 | 2.96 | 7.7 | 2.87 | 13.4 | 2.08 | 16.7 | 0.4 |
| Cc1ccc2c(-c3ccnc(Nc4cccc(C(F)(F)F)c4)n3)c(-c3ccccc3)nn2n1 | -5.56 | 0.64 | 2.53 | -1.16 | -0.78 | 15.6 | 27.2 | 1.58 | 4.76 | -0.41 | 3.93 | 2.61 | 2.82 | 5.84 | 10.4 | 3.3 | 4.19 | 2.04 | 3.52 | 1.89 |
| NC(=O)c1cccc(Nc2nccc(Nc3cccc(F)c3)n2)c1 | -2.63 | -0.56 | 0.44 | 0.22 | 0.05 | 1.51 | 1.85 | 0.81 | 2.94 | 1.98 | 2.35 | 0.72 | 3.28 | -2.04 | 2.88 | 1.05 | 3.91 | 0.26 | 8.7 | -1.24 |

From ChEMBL document CHEMBL1961873, “Compounds: GSK PKIS; Assays: Nanosyn kinase panel” (2012)
